Test results from PubChem BioAssay (NCATS).
Results filed as inconclusive are left out. Activity calls are given as the source filed them. The call rests on the fitted dose curve; in most records, active means well fitted curve in the direction sought with a large enough effect; inconclusive means small, poorly fitted or top-dose-only effect, or another doubt; inactive means no such curve, though single readings can be large; an effect the other way counts as inactive or inconclusive.

How the values were obtained:
[1] = MultiTox-Fluor Cytotoxicity Assay - LYMP1-001 - Dead Cells (AID 946)
Outline: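 LYMP1-001 lymphoblastoid cells (2500/well) treated 16 h at 37 C. Dead-cell protease cleavage of bis-AAF-R110 read at Ex/Em 485/520. Normalized to DMSO and 15 uM tetraoctylammonium bromide; AC50 from Hill fits.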

[2] = MultiTox-Fluor Cytotoxicity Assay - LYMP1-001 - Live Cells (AID 947)
[3] = MultiTox-Fluor Cytotoxicity Assay - LYMP1-003 - Dead Cells (AID 961); further: nearly all actives have a fitted effect of over 70% in size
Outline: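 LYMP1-003 human lymphoblastoid cells (2500/well) exposed to compound 16 h at 37 C in complete medium; dead-cell protease read with bis-AAF-R110 fluorescence (Ex/Em 485/520) after 60 min at room temperature. Normalized to DMSO and 15 uM tetraoctylammonium bromide; AC50 from Hill fit.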

[4] = Cell Viability - LYMP2-003 (AID 965);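 further: cells exposed to compounds for 24 h before reading; nearly all actives have a fitted effect of over 50% in size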
Outline: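 Human lymphoblastoid cells (2500/well) were pre-incubated 5 hr at 37 C, then exposed to compounds over a concentration range for 24 hr at 37 C. Intracellular ATP was read by CellTiter-Glo luminescence; AC50 came from Hill-equation fits.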

[5] = Cell Viability - LYMP2-011 (AID 969); further: nearly all actives have a fitted effect of over 60% in size
Outline: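 Human lymphoblastoid cells (2500/well) were plated in complete medium, preincubated 5 hr at 37 C, then exposed to compounds for 24 hr at 37 C. Intracellular ATP was read by CellTiter-Glo luminescence, and AC50 came from Hill-equation concentration-response fits.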

[6] = Cell Viability - LYMP2-013 (AID 970); further: nearly all actives have a fitted effect of over 55% in size
Outline: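 Human lymphoblastoid cells, 2500/well, were preincubated 5 hr at 37 C, then treated with compounds for 24 hr at 37 C in complete medium. Intracellular ATP was read by CellTiter-Glo luminescence; AC50 from Hill-equation fits of concentration-response data.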

[7] = Cell Viability - LYMP2-015 (AID 971); further: nearly all actives have a fitted effect of over 55% in size
Outline: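 Human lymphoblastoid cells (2500/well) in complete medium were preincubated 5 hr at 37 C, then compound-treated 24 hr at 37 C. Intracellular ATP was read by CellTiter-Glo luminescence after 30 min at room temperature; AC50 came from Hill-equation concentration-response fits.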

[8] = Cell Viability - LYMP2-017 (AID 972); further: nearly all actives have a fitted effect of over 55% in size
Outline: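 Human lymphoblastoid cells (2500/well) were seeded in complete medium, held 5 hr at 37 C, then exposed to compounds for 24 hr at 37 C. Intracellular ATP was read by CellTiter-Glo luminescence after 30 min at room temperature, with AC50 values from Hill-equation fits.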

[9] = Cell Viability - LYMP2-019 (AID 973); further: nearly all actives have a fitted effect of over 55% in size
Outline: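 Human lymphoblastoid cells were seeded at 2500 cells/well, preincubated 5 hr at 37 C, then exposed to compounds for 24 hr at 37 C in complete medium. Intracellular ATP was measured by CellTiter-Glo luminescence; AC50 from Hill fits.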

[10] = Cell Viability - LYMP2-021 (AID 974)
Outline: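 Human lymphoblastoid cells (2500/well) were preincubated 5 hr at 37 C, then exposed to compounds for 24 hr at 37 C in complete medium. Intracellular ATP was read by CellTiter-Glo luminescence; AC50 came from Hill-equation fits of concentration-response data.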

[11] = Cell Viability - LYMP2-023 (AID 975); further: nearly all actives have a fitted effect of over 55% in size
Outline: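 Human lymphoblastoid cells (2500/well) were preincubated 5 hr at 37 C, then exposed to compounds for 24 hr at 37 C in complete medium. Cellular ATP was read by CellTiter-Glo luminescence, and AC50 came from Hill-equation fits.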

[12] = Cell Viability - LYMP2-006 (AID 978); further: nearly all actives have a fitted effect of over 60% in size
Outline: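 Human lymphoblastoid cells, 2500 per well, were preincubated 5 hr at 37 C, then exposed to compounds for 24 hr at 37 C in complete medium. Viability was read as intracellular ATP by CellTiter-Glo luminescence; AC50 from Hill-equation fits of qHTS concentration-response data.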

[13] = Cell Viability - LYMP2-007 (AID 979);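 further: cells exposed to compound for 24 h before reading; nearly all actives have a fitted effect of over 60% in size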
Outline: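 Human lymphoblastoid cells (2500/well) were plated in complete medium, incubated 5 hr at 37 C, then exposed to compounds for 24 hr at 37 C. Intracellular ATP was read by CellTiter-Glo luminescence after 30 min at room temperature; AC50 from Hill fits.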

[14] = Cell Viability - LYMP2-012 (AID 982)
[15] = Cell Viability - LYMP2-014 (AID 983); further: nearly all actives have a fitted effect of over 50% in size
Outline: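 Human lymphoblastoid cells (2500/well) were pre-incubated 5 hr at 37 C, then exposed to compounds in complete medium for 24 hr at 37 C. Intracellular ATP was read by CellTiter-Glo luminescence after 30 min at room temperature; AC50 from Hill fits.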

[16] = Cell Viability - LYMP2-016 (AID 984); further: nearly all actives have a fitted effect of over 55% in size
Outline: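 Human lymphoblastoid cells (LYMP2-016), 2500/well in complete medium, preincubated 5 hr at 37 C, then compound-treated 24 hr at 37 C. Intracellular ATP read by CellTiter-Glo luminescence after 30 min at room temperature; AC50 from Hill-equation concentration-response fits.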

[17] = Cell Viability - LYMP2-018 (AID 985);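 further: compound exposure lasted 24 hr at 37 °C; nearly all actives have a fitted effect of over 50% in size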
Outline: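 Human lymphoblastoid cells (2500/well) were pre-incubated 5 hr at 37 C, then exposed to compounds for 24 hr at 37 C in complete medium. Viability was read as intracellular ATP by CellTiter-Glo luminescence; AC50 values came from Hill-equation fits.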

[18] = Cell Viability - LYMP2-020 (AID 986); further: nearly all actives have a fitted effect of over 55% in size
Outline: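 Human lymphoblastoid cells, 2500/well, were pre-incubated 5 hr at 37 C, then exposed to compounds for 24 hr at 37 C in complete medium. Intracellular ATP was read by CellTiter-Glo luminescence, and AC50 was derived by Hill fitting of concentration-response data.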

[19] = Cell Viability - LYMP2-024 (AID 988); further: nearly all actives have a fitted effect of over 60% in size
Outline: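 Human lymphoblastoid cells (2500/well) in complete medium were preincubated 5 hr at 37 C, then exposed to compounds for 24 hr at 37 C. Intracellular ATP was read by CellTiter-Glo luminescence; AC50 from Hill-equation fits of concentration-response data.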

[20] = Cell Viability - LYMP2-026 (AID 989); further: nearly all actives have a fitted effect of over 50% in size
Outline: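 Human lymphoblastoid cells (2500/well) in complete medium were preincubated 5 hr at 37 C, then exposed to compounds for 24 hr at 37 C. Cellular ATP was read by CellTiter-Glo luminescence; AC50 from Hill-equation fits of concentration-response data.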

Measured: Potency
Potency means the concentration at half of the fitted maximal effect.

C=CC(=O)OCC(CO)(COC(=O)C=C)COC(=O)C=C
active: [1] 7.94 µM | [2] 6.31 µM | [3] 7.94 µM | [4] 3.98 µM | [5] 5.01 µM | [6] 5.01 µM | [7] 5.01 µM | [8] 5.01 µM | [9] 3.98 µM | [10] 3.98 µM | [11] 6.31 µM | [12] 5.01 µM | [13] 5.01 µM | [14] 3.98 µM | [15] 5.01 µM | [16] 5.01 µM | [17] 3.98 µM | [18] 3.98 µM | [19] 3.16 µM | [20] 6.31 µM

O=Nc1ccc(Nc2ccccc2)cc1
active: [1] 5.01 µM | [2] 7.94 µM | [3] 5.01 µM | [4] 7.94 µM | [5] 7.94 µM | [6] 10 µM | [7] 3.98 µM | [8] 6.31 µM | [9] 3.98 µM | [10] 5.01 µM | [11] 6.31 µM | [12] 7.94 µM | [13] 5.01 µM | [14] 7.94 µM | [15] 6.31 µM | [16] 6.31 µM | [17] 3.98 µM | [18] 5.01 µM | [19] 2.51 µM | [20] 6.31 µM

c1cc(OCC2CO2)cc(OCC2CO2)c1 (stereo not drawn)
active: [3] 39.8 µM | [4] 25.1 µM | [5] 39.8 µM | [6] 50.1 µM | [7] 39.8 µM | [8] 39.8 µM | [9] 39.8 µM | [10] 39.8 µM | [11] 50.1 µM | [12] 39.8 µM | [13] 39.8 µM | [14] 31.6 µM | [15] 39.8 µM | [16] 25.1 µM | [17] 31.6 µM | [18] 39.8 µM | [19] 39.8 µM | [20] 39.8 µM
